Results as given in PubChem BioAssay (NCI).
This is part of a sample that, as a whole, favours compounds with a hit. Of some 79,000 tested, about 15% had one in any assay. Values without a mark were called inactive. Activity calls are given as the source filed them. Rule as the data show it: active = growth inhibition above about 70%; inactive = the rest.

How the values were obtained:
[1] = NCI Yeast Anticancer Drug Screen. Data for the rad52 strain (AID 147);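 also: 0% = growth of vehicle-treated control cultures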; conditions: S. cerevisiae rad52 mutant growth inhibition, stronger effect = higher value
Outline: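 The repair-mutant yeast strain was incubated with compounds, then growth was read and inhibition derived relative to vehicle.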

[2] = NCI Yeast Anticancer Drug Screen. Data for the wt1 strain (AID 149);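 also: 0% = growth of vehicle-treated wt1 cultures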; conditions: S. cerevisiae wt1 strain (SPY 50644) growth inhibition, stronger effect = higher value
Outline: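 wt1 yeast, compound-treated; % growth inhibition vs vehicle control.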

[3] = NCI Yeast Anticancer Drug Screen. Data for the rad50EPP+ strain (AID 151);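 also: 0% = growth of vehicle-treated control cultures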; conditions: S. cerevisiae rad50 mutant strain, stronger effect = higher value
Outline: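 Vehicle-normalised growth inhibition; rad50EPP+ yeast strain, altered in DNA damage repair, compound-treated.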

[4] = NCI Yeast Anticancer Drug Screen. Data for the mgt1 strain (AID 153); conditions: S. cerevisiae mgt1 mutant growth inhibition, stronger effect = higher value
Outline: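 Vehicle-normalized growth inhibition is determined in mgt1 yeast, a strain selected for a defined alteration in DNA repair or cell cycle control.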

[5] = NCI Yeast Anticancer Drug Screen. Data for the rad50 strain (AID 155);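 also: 0% = growth of vehicle-only cultures of the same strain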; conditions: S. cerevisiae rad50 strain growth inhibition, stronger effect = higher value
Outline: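 Genetically altered yeast (DNA repair pathway); compound treatment; growth inhibition vs vehicle ctrl.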

[6] = NCI Yeast Anticancer Drug Screen. Data for the mec2-1 strain (AID 157); conditions: S. cerevisiae mec2-1 strain, stronger effect = higher value
Outline: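 Mutant yeast (mec2-1) grown with compound; growth inhibition relative to vehicle control reported.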

[7] = NCI Yeast Anticancer Drug Screen. Data for the rad14 strain (AID 159);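 also: 0% = growth of vehicle-treated control cultures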; conditions: S. cerevisiae rad14 strain growth inhibition, stronger effect = higher value
Outline: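 Test compounds were applied to a repair-deficient yeast strain. Its growth was then compared with that of cultures given vehicle alone, and inhibition was expressed relative to those controls.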

[8] = NCI Yeast Anticancer Drug Screen. Data for the sgs1 mgt1 strain (AID 161);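 also: 0% = growth of cultures given vehicle only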; conditions: S. cerevisiae sgs1 mgt1 strain, stronger effect = higher value
Outline: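 Percent growth inhibition was derived by comparing compound-exposed mutant yeast with vehicle-exposed cultures. The strain carries alterations in DNA damage repair.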

[9] = NCI Yeast Anticancer Drug Screen. Data for the CLN2oe strain (AID 163);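 also: 0% = growth of vehicle-only control cultures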; conditions: S. cerevisiae CLN2oe strain, stronger effect = higher value
Outline: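 Compounds are applied to yeast harbouring a defined cell-cycle control change; reduced growth compared with vehicle-treated controls gives the value.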

[10] = NCI Yeast Anticancer Drug Screen. Data for the cln2 rad14 strain (AID 165);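 also: 0% = growth equal to vehicle treated cultures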; conditions: S. cerevisiae cln2 rad14 strain, stronger effect = higher value
Outline: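 Readout is yeast growth inhibition versus vehicle-treated controls, using a strain with cln2 and rad14 alterations exposed to compound.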

[11] = NCI Yeast Anticancer Drug Screen. Data for the bub3 strain (AID 167); conditions: S. cerevisiae bub3 mutant strain, stronger effect = higher value
Outline: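 Yeast carrying a defined mutation is treated with each compound, and growth is compared with that of vehicle-exposed cells to give inhibition.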

[12] = NCI Yeast Anticancer Drug Screen. Data for the wt2 strain (AID 169);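 also: 0% = growth of vehicle-treated yeast cultures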; conditions: S. cerevisiae wt2 strain growth inhibition, stronger effect = higher value
Outline: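 Against vehicle-treated controls, the growth of yeast exposed to each compound was compared, and the inhibition was recorded.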

[13] = NCI Yeast Anticancer Drug Screen. Data for the mlh1 strain (AID 171);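 also: 0% = growth of vehicle-treated control cultures of the same strain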; conditions: S. cerevisiae mlh1 strain growth inhibition, stronger effect = higher value
Outline: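 Measured: yeast growth. Reference: vehicle-treated controls. Organism: strain with a defined alteration affecting DNA damage repair or cell cycle control, treated with compound.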

[14] = NCI Yeast Anticancer Drug Screen. Data for the sgs1 strain (AID 173);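 also: 0% = growth of vehicle-only control cultures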; conditions: S. cerevisiae sgs1 mutant, stronger effect = higher value
Outline: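 Each compound was added to cultures of the altered yeast strain. Growth was recorded, and inhibition was derived by comparison with vehicle controls.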

[15] = NCI Yeast Anticancer Drug Screen. Data for the mlh1 rad18 strain (AID 175); conditions: S. cerevisiae mlh1 rad18 strain growth inhibition, stronger effect = higher value
Outline: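 Genetically defined yeast (DNA repair-deficient) exposed to compounds; growth inhibition determined relative to vehicle.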

[16] = NCI Yeast Anticancer Drug Screen. Data for the rad18 strain (AID 177); conditions: S. cerevisiae rad18 mutant growth inhibition, stronger effect = higher value
Outline: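 Vehicle-treated cultures served as the baseline for scoring compound-induced growth inhibition in DNA-repair-mutant yeast.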

[17] = at 5.0 µM (retest, dose inferred, filed as 0.5)
[18] = at 50.0 µM (retest, dose inferred, filed as 5.0)

SMILES: Cc1cc(C(C)(C)CC(C)(C)C)ccc1O
- growth inhibition ([1]; at 1.2 µM): -22%
- growth inhibition ([1]; at 3.7 µM): -45%
- growth inhibition ([1]; at 11.0 µM): 15%
- growth inhibition ([1]; at 33.0 µM): 98% (active)
- growth inhibition ([1]; at 100.0 µM): 98% (active)
- growth inhibition ([2]; at 1.2 µM): -1%
- growth inhibition ([2]; at 3.7 µM): -22%
- growth inhibition ([2]; at 11.0 µM): 17%
- growth inhibition ([2]; at 33.0 µM): 99% (active)
- growth inhibition ([2]; at 100.0 µM): 99% (active)
- growth inhibition ([3]; at 1.2 µM): -16%
- growth inhibition ([3]; at 3.7 µM): -16%
- growth inhibition ([3]; at 11.0 µM): 1%
- growth inhibition ([3]; at 33.0 µM): 60%
- growth inhibition ([3]; at 100.0 µM): 99% (active)
- growth inhibition ([4]; at 1.2 µM): -52%
- growth inhibition ([4]; at 3.7 µM): -66%
- growth inhibition ([4]; at 11.0 µM): -37%
- growth inhibition ([4]; at 33.0 µM): 98% (active)
- growth inhibition ([4]; at 100.0 µM): 99% (active)
- growth inhibition ([5]; at 1.2 µM): 12%
- growth inhibition ([5]; at 3.7 µM): 11%
- growth inhibition [5, 17]: 25%
- growth inhibition ([5]; at 11.0 µM): 38%
- growth inhibition ([5]; at 33.0 µM): 98% (active)
- growth inhibition [5, 18]: 79% (active)
- growth inhibition ([5]; at 50.0 µM): 92.3% (active)
- growth inhibition ([5]; at 100.0 µM): 99% (active)
- growth inhibition ([6]; at 1.2 µM): -41%
- growth inhibition ([6]; at 3.7 µM): -58%
- growth inhibition [6, 17]: 28%
- growth inhibition ([6]; at 11.0 µM): 3%
- growth inhibition ([6]; at 33.0 µM): 99% (active)
- growth inhibition [6, 18]: 70% (active)
- growth inhibition ([6]; at 50.0 µM): 91.8% (active)
- growth inhibition ([6]; at 100.0 µM): 99% (active)
- growth inhibition ([7]; at 1.2 µM): -3%
- growth inhibition ([7]; at 3.7 µM): -30%
- growth inhibition ([7]; at 11.0 µM): 16%
- growth inhibition ([7]; at 33.0 µM): 99% (active)
- growth inhibition ([7]; at 100.0 µM): 99% (active)
- growth inhibition [8, 17]: -14%
- growth inhibition [8, 18]: 99% (active)
- growth inhibition ([8]; at 50.0 µM): 93.7% (active)
- growth inhibition ([9]; at 1.2 µM): -31%
- growth inhibition ([9]; at 3.7 µM): -28%
- growth inhibition ([9]; at 11.0 µM): -17%
- growth inhibition ([9]; at 33.0 µM): 98% (active)
- growth inhibition ([9]; at 100.0 µM): 99% (active)
- growth inhibition [10, 17]: 55%
- growth inhibition [10, 18]: 98% (active)
- growth inhibition ([10]; at 50.0 µM): 92.8% (active)
- growth inhibition ([11]; at 1.2 µM): -9%
- growth inhibition ([11]; at 3.7 µM): -49%
- growth inhibition [11, 17]: 6%
- growth inhibition ([11]; at 11.0 µM): 32%
- growth inhibition ([11]; at 33.0 µM): 98% (active)
- growth inhibition [11, 18]: 99% (active)
- growth inhibition ([11]; at 50.0 µM): 92.4% (active)
- growth inhibition ([11]; at 100.0 µM): 99% (active)
- growth inhibition ([12]; at 1.2 µM): -20%
- growth inhibition ([12]; at 3.7 µM): -34%
- growth inhibition ([12]; at 11.0 µM): -10%
- growth inhibition ([12]; at 33.0 µM): 99% (active)
- growth inhibition ([12]; at 100.0 µM): 99% (active)
- growth inhibition ([13]; at 1.2 µM): -16%
- growth inhibition ([13]; at 3.7 µM): -53%
- growth inhibition ([13]; at 11.0 µM): -16%
- growth inhibition ([13]; at 33.0 µM): 95% (active)
- growth inhibition ([13]; at 100.0 µM): 99% (active)
- growth inhibition ([14]; at 1.2 µM): -17%
- growth inhibition ([14]; at 3.7 µM): -38%
- growth inhibition ([14]; at 11.0 µM): 14%
- growth inhibition ([14]; at 33.0 µM): 99% (active)
- growth inhibition ([14]; at 100.0 µM): 99% (active)
- growth inhibition [15, 17]: 26%
- growth inhibition [15, 18]: 73% (active)
- growth inhibition ([15]; at 50.0 µM): 92.9% (active)
- growth inhibition ([16]; at 1.2 µM): -13%
- growth inhibition ([16]; at 3.7 µM): -42%
- growth inhibition ([16]; at 11.0 µM): 36%
- growth inhibition ([16]; at 33.0 µM): 98% (active)
- growth inhibition ([16]; at 100.0 µM): 98% (active)
